Drawing on PubChem BioAssay AID1490 (National Center for Advancing Translational Sciences (NCATS), 2009), this text covers largest response in the series, negative = inhibition and Potency for 47 compounds.

The campaign covered roughly 310,000 compounds. About 11,000 (3.5%) were called active. Inconclusive results (about 4%) are left out. Shown is part of a subset that was picked to be rich in actives. A number with no mark means an inactive call. The call rests on the fitted dose curve; in most records, active means well fitted inhibition curve with a large enough effect; inconclusive means small, poorly fitted or top-dose-only effect, or another doubt; inactive means no such curve, though single readings can be large or run the other way.
Potency means the concentration at half of the fitted maximal effect.

The target in this assay is 4'-phosphopantetheinyl transferase ffp (Bacillus subtilis) (UniProt Q9F4F7). Briefly: qHTS Assay for Inhibitors of Bacillus subtilis Sfp phosphopantetheinyl transferase (PPTase).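 Further: the enzyme is Sfp with the accession as filed and its product quenches rhodamine fluorescence.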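 On largest response in the series, negative = inhibition: 0% = enzyme reaction without inhibitor and -100% = no enzyme wells.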 Conditions: Biochemical Sfp PPTase activity. An excerpt:
Assay Submitter: Michael Burkart, University of California, San Diego
Screening Center PI: Austin, C.P.
Screening Center: NIH Chemical Genomics Center [NCGC]
The covalent attachment of a phosphopantetheinyl (4'-PP) arm to a variety of synthases and other proteins is a key posttranslational protein modification. The 4'-PP is installed on the proteins post-translationally from coenzyme A (CoA) on a conserved serine residue by action of phosphopantetheinyl transferase (PPTase) enzymes. Phosphopantetheinylation is essential for synthase activity, and removal of the PPTase gene precludes natural product synthesis in microorganisms, or in the case of fatty acid biosynthesis, renders the organism unviable. PPTase enzymes belong to a distinct structural superfamily. Within bacteria, these enzymes are grouped into two classes based upon primary structure, the AcpS-Type and Sfp-Type PPTases.
Sfp-type PPTases, corresponding to an activator of surfactin production in Bacillus subtilis, are responsible for modifying type I polyketide and nonribosomal peptide synthases of prokaryotes. Sfp-type PPTases are responsible for the activation of a variety of pathogen-associated virulence factors. Among these compounds are toxins such as mycolactone from Mycobacterium ulcerans, siderophores such as vibriobactin from Vibrio cholerae or mycobactin from Mycobacterium tuberculosis, as well as the mycolic acids which form the waxy cell wall of Mycobacteria. The biosyntheses of these natural products are considered attractive targets for drug design.
In search of small molecule Sfp-PPTase inhibitors, a fluorescence quenching assay was developed for detection of Bacillus subtilis Sfp-PPTase enzymatic activity in a miniaturized high-throughput format. The consensus ybbr acceptor peptide […] was N-terminally labeled with Black Hole Quencher-2 (BHQ-2) and used in combination with rhodamine-labeled coenzyme A as a co-substrate.
Inhibition of Sfp-PPTase was detected by recording the fluorescence intensity change over a 30-minute reaction period at a 525 nm excitation and 598 nm emission. Reagents were supplied by Michael Burkart and Timothy Foley, University of California at San Diego.
This BioAssay deposition is for validation of the developed Sfp-PPtase assay.
Assay Buffer: 50 mM Hepes-Na pH 7.6, 10 mM MgCl2, 0.01% Nonidet P-40, and 0.01% BSA.
3 uL of Sfp-PPTase enzyme (final concentration 15 nM) and 1 uL of substrate mixture (final concentration for rhodamine-CoA and BHQ-2-YbbR 5 uM and 12.5 uM, respectively) dispensed in columns 1, 2, 5 - 48. Columns 1 and 2 used to generate neutral control (uninhibited reaction)
Three uL of reagents, consisting of buffer (in columns 3 and 4 as negative control) and Sfp-PPTase (in columns 1, 2, 5 - 48) were dispensed into 1,536-well Greiner black solid bottom plate. Compounds (23 nL) were transferred via Kalypsys pintool equipped with 1,536-pin array. The plate was incubated for 15 min at room temperature, followed by the addition of 1 uL substrate to start the reaction. The plate was then centrifuged at 1000 rpm for 15 seconds, and the fluorescence intensity recorded on a ViewLux High-throughput CCD imager (Perkin-Elmer) using standard BODIPY optics (525 nm excitation and 598 nm emission). The plate was then incubated for 30 minutes, and a second read on the ViewLux was performed. The fluorescence intensity difference over the 30-minute period was used to calculate the respective reaction rate for each well.
Background: Quantitative high-throughput screening tests each substance at several concentrations.
`CC(C)(C)c1ccc(NC(=O)NCc2ccco2)cc1`: the largest response in the series, negative = inhibition is 8.16%. Take `Cc1ccc(C2NC(C(=O)O)CS2)cc1` (configuration not stated): the Potency is 70.8 µM (active). In the case of `COc1cccc(-c2noc(C3CCCN(C(=O)c4ccc(F)cc4)C3)n2)c1` (configuration not stated), the largest response in the series, negative = inhibition is 12.5%. The same measure, in the same setting: for `Cc1nnc(SCC(=O)Nc2cccc(N)c2)n1-c1ccccc1` the value was 20%.

On to `CC(O)c1ccc(OCCN(C)c2ccccn2)cc1` (configuration not stated), for which the largest response in the series, negative = inhibition was -0.377%. With `COc1ccc(CNC(=O)C2CCN(C(=O)c3ccccc3)CC2)cc1`, the largest response in the series, negative = inhibition is 8.47%. Still for that read-out and setting: under `Cc1cccn2cc(-c3cccc(S(=O)(=O)N4CCCCC4)c3)nc12` stands -2.13%. On to `Cc1ccc2nc(-c3ccc(Br)cc3)cn2c1`, for which the largest response in the series, negative = inhibition is 17%. On the same count and under the same terms, under `CN(Cc1ccco1)c1cc(-c2ccccc2C(F)(F)F)ncn1` stands -8.82%; under `COc1cccc(N(C(=O)c2snc(C(N)=O)c2N)C(C(=O)NCC2CCCO2)c2c[nH]c3ccccc23)c1` (configuration not stated), -7.12%; under `O=C(Nc1cccc([N+](=O)[O-])c1)Nc1ccc(Cl)cn1`, 13.8%. With `CCOC(=O)c1ccc(NC(=O)Cc2cccs2)cc1`, the largest response in the series, negative = inhibition is 0.409%. As for `CC1CN(CCCOc2ccccc2-c2ccccc2)CC(C)O1` (configuration not stated), the Potency is 56.2 µM (active). With `CCC(c1nnnn1C1CCCC1)N(Cc1cccs1)Cc1cc2cccc(C)c2[nH]c1=O` (configuration not stated), the largest response in the series, negative = inhibition is 9.11%.

As for `CCOc1ccc(N(CC(=O)Nc2ccccc2F)S(=O)(=O)c2c(C)[nH]c(=O)[nH]c2=O)cc1`, the largest response in the series, negative = inhibition is 9.89%. In the case of `O=C(CN1C(=O)COc2ccc(Cl)cc21)Nc1ccc(N2CCOCC2)cc1`, the largest response in the series, negative = inhibition was 9.73%.

Take `CC1CCCCN1C(=O)Cn1c(=O)oc2cc(S(=O)(=O)N3CCCCC3)ccc21` (configuration not stated): the largest response in the series, negative = inhibition was 10.7%. On the same count and under the same terms, for `Cc1ccc(N2CC(C(=O)NCCS(=O)(=O)N3CCN(c4ccccc4)CC3)CC2=O)cc1` (configuration not stated) the value was 5.68%; for `O=C(C1CC(=O)N(c2ccc(Br)cc2)C1)N1CCCC1` (configuration not stated), 5.88%; for `CCOc1ccc(CN(C)C(=O)c2ccc(=O)[nH]c2)cc1`, 8.69%.

As for `O=C(CSc1ncn[nH]1)NCc1ccc2c(c1)OCO2`, the largest response in the series, negative = inhibition is 9.23%. Same read-out and setting: under `CN(CCO)S(=O)(=O)c1ccc2c(c1)C(=O)c1cc(S(=O)(=O)N(C)CCO)ccc1-2` stands 0.575%; under `COC(=O)c1ccc(N2CCOCC2)c(NC(=O)c2ccc(Br)o2)c1`, 6.59%.

Turning to `COC(=O)C1=C(C(=O)OC)C(c2cc([N+](=O)[O-])ccc2O)c2sc(=O)[nH]c2S1` (configuration not stated), the Potency was 44.7 µM (active).

Regarding `CCC(c1nnnn1Cc1ccco1)N(Cc1cc2cc(OC)ccc2[nH]c1=O)C1CCCCC1` (configuration not stated), the Potency was 3.55 µM (active). As to `Cc1ccc(S(=O)(=O)NCCC(=O)Nc2cccc(S(N)(=O)=O)c2)cc1C`, the largest response in the series, negative = inhibition was -1.6%. Take `CCCCOC(=O)CNc1nnc(SCC(=O)OCC)[nH]c1=O`: the Potency is 20 µM (active). On to `CCOC(=O)c1sc(NC(=O)CSc2ncccn2)c(C#N)c1C`, for which the largest response in the series, negative = inhibition was 15.3%. For `COC(=O)C(CC(C)C)NS(=O)(=O)c1cc(Br)ccc1Br` (configuration not stated), the largest response in the series, negative = inhibition was 6.49%.

On to `CCOC(=O)c1c(-c2ccc(-c3ccccc3)cc2)csc1NC(=O)CCC(=O)O`, for which the largest response in the series, negative = inhibition is -8.3%. Turning to `O=C(c1c(Cl)cccc1Cl)N1CCN(c2cccc3[nH]ccc23)CC1`, the Potency is 89.1 µM (active).

Consider `CCCn1c(SCC(=O)c2ccc3c(c2)OCCO3)nnc1C(C)C`, for which the Potency is 79.4 µM (active).

On to `S=c1[nH]nc2c3c4c(sc3ncn12)CCCC4`, for which the Potency was 56.2 µM (active). Take `COc1ccc(NC(=O)CC(NC(C)c2ccccc2)C(=O)O)cc1` (configuration not stated): the largest response in the series, negative = inhibition was -9.65%. As for `CCOC(=O)C1(Cc2cccc(OC)c2)CCN(C(C)CC(C)(C)O)CC1` (configuration not stated), the Potency is 35.5 µM (active). Consider `Cc1ccc(N(Cc2ccccc2O)C(=O)c2ccccc2F)cc1`, for which the largest response in the series, negative = inhibition is 8.31%. Still for that read-out and setting: under `CCN(CC)c1ccc(NC(=O)CCc2nnc3ccc(N4CCCCC4)nn23)c(C)c1` stands 2.26%. The same measure, in the same setting: for `c1nnc2c3c4c(sc3ncn12)CCC4` the value was -1.58%.

Take `O=C(Cc1cccs1)Nc1cccc(-c2nc3ccccc3[nH]2)c1`: the largest response in the series, negative = inhibition was 9.29%. The same measure, in the same setting: for `CC(C)NC(=O)c1ccc(Cl)cc1Cl` the value was 26.8%; for `CC(=O)Nc1cccc(C(=O)OCN2C(=O)c3ccccc3C2=O)c1`, 7.23%. Same read-out and setting: for `O=S(=O)(c1ccc(Cl)cc1)c1nc(-c2ccco2)oc1N1CCCCC1` the value was -3.63%; for `COc1ccc(NC(=O)CCS(=O)(=O)c2cc3c(cc2Cl)NC(=O)CO3)cc1OC`, 8.75%; for `CCNc1nc(-c2cc3ccccc3o2)cs1`, -14.8%.

In the case of `O=C(NC1CCCCCCC1)c1cccs1`, the largest response in the series, negative = inhibition was -20.5%. In the case of `O=[N+]([O-])c1ccc(N2CCSCC2)cc1O`, the largest response in the series, negative = inhibition is 17.8%. On the same count and under the same terms, for `Cc1cc(=O)n2nc(N3CCCC(C(=O)NCc4cccc(Cl)c4)C3)sc2n1` (configuration not stated) the value was 8.1%.
